Measurements reported in PubChem BioAssay (Tox21).
Inconclusive results are not listed. The source made the active and inactive calls. Unless noted, calls follow the shape of the full dose curve.

Legend:
[1] = Nuclear factor erythroid 2-related factor 2/antioxidant responsive element (Nrf2/ARE) small molecule agonists: qHTS cell viability counter screen in human keratinocytes (AID 1919968; active = well fitted curve in the direction sought with a large enough effect in the repeat runs; an effect the other way counts as inactive or inconclusive; also: nearly all actives have a fitted effect of over 55% in size; also: potency is read from the fitted curve at half-maximal effect)
Method in brief: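 Seed 1,500 KeratinoSens cells per well, then incubate 5 h at 37 C/5% CO2. Add compounds in DMSO and incubate 23 h. Add CellTiter-Fluor, wait 1 h and read fluorescence.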

[2] = Nuclear factor erythroid 2-related factor 2/antioxidant responsive element (Nrf2/ARE) small molecule agonists: luciferase reporter gene qHTS assay in human keratinocytes (AID 1919969); also: nearly all actives have a fitted effect of over 35% in size
[3] = target: Gonadotropin-releasing hormone receptor (Homo sapiens) (UniProt P30968); experiment: Human gonadotropin-releasing hormone receptor (GnRHR) small molecule agonists, calcium flux assay in GnRHR-HEK293 cells (AID 1920063); also: nearly all actives have a fitted effect of over 35% in size
Sequence of Gonadotropin-releasing hormone receptor (Homo sapiens) (P30968 whole entry, looked up): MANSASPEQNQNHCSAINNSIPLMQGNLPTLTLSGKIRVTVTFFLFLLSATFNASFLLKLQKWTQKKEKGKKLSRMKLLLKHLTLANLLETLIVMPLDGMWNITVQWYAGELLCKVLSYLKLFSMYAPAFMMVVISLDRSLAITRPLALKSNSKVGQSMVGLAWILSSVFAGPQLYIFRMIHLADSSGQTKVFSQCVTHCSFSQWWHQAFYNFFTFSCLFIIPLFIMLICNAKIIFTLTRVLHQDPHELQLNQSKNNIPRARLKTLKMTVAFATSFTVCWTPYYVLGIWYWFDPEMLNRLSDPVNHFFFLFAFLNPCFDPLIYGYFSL
Method in brief: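 Cells: HEK293 stably expressing human GnRHR. Steps: overnight (18 h) culture, 1 h calcium dye loading at 37 C, compound addition, kinetic fluorescence read at 480/540 nm. Each compound tested at 15 concentrations in triplicate.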

[4] = target: KiSS-1 receptor (Homo sapiens) (UniProt Q969F8); experiment: Human kisspeptin (KISS1R) small molecule agonists, calcium flux assay in KISS1R-HEK293 cells (AID 1920064; active = well fitted curve in the direction sought with a large enough effect in the repeat runs; an effect the other way counts as inactive or inconclusive)
Sequence of KiSS-1 receptor (Homo sapiens) (Q969F8 whole entry, looked up): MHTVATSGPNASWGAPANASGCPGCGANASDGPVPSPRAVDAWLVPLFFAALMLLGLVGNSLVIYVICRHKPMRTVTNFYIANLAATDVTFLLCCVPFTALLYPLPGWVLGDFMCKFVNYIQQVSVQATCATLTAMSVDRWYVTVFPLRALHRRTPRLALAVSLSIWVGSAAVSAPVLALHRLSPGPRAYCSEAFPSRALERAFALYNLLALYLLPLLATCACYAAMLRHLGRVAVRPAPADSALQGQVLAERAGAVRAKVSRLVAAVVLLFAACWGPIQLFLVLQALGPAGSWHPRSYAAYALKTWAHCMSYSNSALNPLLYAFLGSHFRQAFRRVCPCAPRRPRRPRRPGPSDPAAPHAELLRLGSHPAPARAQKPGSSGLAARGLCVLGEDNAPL
Method in brief: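 Cells plated and incubated 18 h; dye added, 1 h at 37 C; compounds in DMSO pinned in; signal read at 480/540 nm every second for 3 min. Each compound tested at 15 concentrations in triplicate.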

[5] = G protein-coupled receptor (GPCR) small molecule agonists, calcium flux assay: HEK293 wild type cell line counter screen (AID 1920065)
Method in brief: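 Counter-screen of the Tox21 10K library for non-specific calcium release: dye-loaded cells received compounds in DMSO and were monitored by kinetic fluorescence (480/540 nm, 3 min). Fifteen concentrations, run in triplicate.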

[6] = p53 small molecule agonists, cell-based qHTS assay with human liver microsomes (AID 1963577)
Method in brief: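 Compounds act here after metabolic activation: human liver microsomes and NADPH, both at 0.5 mg/mL final, were co-added to p53RE-bla cells. Incubation ran 16 h at 37 C, followed by LiveBLAzer detection.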

[7] = p53 small molecule agonists, cell-based qHTS assay with rat liver microsomes (AID 1963578)
Method in brief: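 Read-out is beta-lactamase reporter fluorescence (LiveBLAzer, 2 h, room temperature, dark) in p53RE-bla cells treated 16 h at 37 C with compound, rat liver microsomes and NADPH, both 0.5 mg/mL final.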

[8] = p53 small molecule agonists, cell-based qHTS assay with human liver microsomes: qHTS cell viability counter screen (AID 1963579); also: nearly all actives have a fitted effect of over 45% in size
Method in brief: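 Cells carrying the p53 response-element beta-lactamase reporter are treated for 16 h at 37 C with test compounds in the presence of human liver microsomes and NADPH (both 0.5 mg/mL final); ATP-based CellTiter-Glo luminescence then reports viability.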

[9] = p53 small molecule agonists, cell-based qHTS assay with rat liver microsomes: qHTS cell viability counter screen (AID 1963580); also: nearly all actives have a fitted effect of over 45% in size
Method in brief: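 p53RE-bla HCT-116 cells (4,000/well) rested 5 h at 37 C, then given Tox21 compounds in DMSO with rat liver microsomes (0.5 mg/mL final) plus NADPH (0.5 mg/mL final) for 16 h at 37 C. Viability read by CellTiter-Glo luminescence after 30 min at room temperature.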

[10] = p53 small molecule agonists, cell-based qHTS assay: qHTS cell viability counter screen (AID 1963581); also: nearly all actives have a fitted effect of over 45% in size
Method in brief: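 Cells: HCT-116 with p53 response element-driven beta-lactamase. Treatment: 16 h, 37 C, compounds in DMSO. Read: CellTiter-Glo luminescence after 30 min RT.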

[11] = p53 small molecule agonists, cell-based qHTS assay (AID 1963582; active = well fitted activation curve with a large enough effect in the signal ratio in the repeat runs, not every such curve was filed as active; the % refers to the signal ratio)
Method in brief: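 Quantitative HTS in p53RE-bla cells: after a 5 h settling period, compounds delivered in DMSO were left on cells for 16 h at 37 C, and reporter induction was measured as fluorescence following 2 h substrate loading.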

[12] = target: Beta-2 adrenergic receptor (Homo sapiens) (UniProt P07550); experiment: Adrenergic beta2 receptor (ADRB2) small molecule antagonists, cell-based qHTS assay (AID 1963592); also: series mostly up to about 92 µM; nearly all actives have a fitted effect of over 50% in size
Sequence of Beta-2 adrenergic receptor (Homo sapiens) (P07550 whole entry, looked up): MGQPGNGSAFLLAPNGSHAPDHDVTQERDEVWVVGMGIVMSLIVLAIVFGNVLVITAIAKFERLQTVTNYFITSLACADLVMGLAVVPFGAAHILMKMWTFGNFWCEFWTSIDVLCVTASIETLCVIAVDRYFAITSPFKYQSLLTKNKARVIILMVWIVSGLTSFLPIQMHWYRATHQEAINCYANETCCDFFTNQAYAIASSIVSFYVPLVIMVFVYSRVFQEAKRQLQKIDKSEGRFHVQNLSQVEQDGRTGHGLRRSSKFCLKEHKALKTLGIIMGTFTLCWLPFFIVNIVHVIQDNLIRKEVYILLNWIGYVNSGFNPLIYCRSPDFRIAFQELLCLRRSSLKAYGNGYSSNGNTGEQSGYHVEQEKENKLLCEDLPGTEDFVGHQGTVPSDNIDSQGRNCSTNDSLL
Method in brief: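 Cells (CHO, stable ADRB2 overexpression) incubated 18-20hr at 37C; compounds added from DMSO; agonist mix (1nM isoproterenol, 100uM IBMX, 25uM Ro-20-1724) added; 0.5hr RT; d2-cAMP and anti-cAMP-cryptate added; 1hr RT; 665/615 nm read.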

[13] = target: D(2) dopamine receptor (Homo sapiens) (UniProt P14416); experiment: Dopamine D2 receptor (DRD2) small molecule agonists, cell-based qHTS assay (AID 1963594); also: nearly all actives have a fitted effect of over 35% in size
Sequence of D(2) dopamine receptor (Homo sapiens) (P14416 whole entry, looked up): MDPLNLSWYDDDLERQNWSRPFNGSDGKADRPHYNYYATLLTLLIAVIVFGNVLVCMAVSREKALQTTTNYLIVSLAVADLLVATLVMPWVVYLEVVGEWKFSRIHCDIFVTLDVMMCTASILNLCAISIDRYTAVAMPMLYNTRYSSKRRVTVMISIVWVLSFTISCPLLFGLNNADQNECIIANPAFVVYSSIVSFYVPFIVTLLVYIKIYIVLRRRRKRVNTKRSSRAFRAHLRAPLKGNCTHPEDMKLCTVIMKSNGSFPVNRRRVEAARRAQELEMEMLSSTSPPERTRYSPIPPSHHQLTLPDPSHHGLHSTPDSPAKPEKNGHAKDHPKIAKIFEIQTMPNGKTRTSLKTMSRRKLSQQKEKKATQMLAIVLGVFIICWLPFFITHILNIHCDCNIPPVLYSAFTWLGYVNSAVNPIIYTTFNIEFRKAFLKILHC
Method in brief: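 HEK293 cells stably expressing DRD2 were cultured 24 h at 37 C, then given Ro20-1724 (0.1 mM final) and compounds for 10 min at room temperature. NKH477 (200nM) was then added for 30 min. cAMP was read by HTRF.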

[14] = target: D(2) dopamine receptor (Homo sapiens) (UniProt P14416); experiment: Dopamine D2 receptor (DRD2) small molecule antagonists, cell-based qHTS assay (AID 1963595; active = well fitted inhibition curve with a large enough effect in the signal ratio in the repeat runs, with a control signal flat; the % refers to the signal ratio)
Method in brief: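 HEK293 cells stably expressing DRD2 were preincubated with 0.1 mM Ro20-1724, then with compound for 10 min at room temperature. Cells were stimulated with 200 nM NKH477 plus 12 nM quinpirole for 30 min, and cAMP was read by HTRF.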

[15] = cAMP Responsive Elements (CRE) small molecule agonists, cell-based qHTS assay (AID 1963590)
Method in brief: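 Agonist mode qHTS in CRE-bla HEK 293T cells: compounds dosed from DMSO for 3 h at 37 C/5% CO2, followed by LiveBLAzer B/G FRET substrate for 2 h at room temperature.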

[16] = target: 5-hydroxytryptamine receptor 2A (Homo sapiens) (UniProt P28223); experiment: 5-hydroxytryptamine receptor 2A (HTR2A) small molecule agonists, cell-based qHTS assay (AID 1963587); also: nearly all actives have a fitted effect of over 30% in size
Sequence of 5-hydroxytryptamine receptor 2A (Homo sapiens) (P28223 whole entry, looked up): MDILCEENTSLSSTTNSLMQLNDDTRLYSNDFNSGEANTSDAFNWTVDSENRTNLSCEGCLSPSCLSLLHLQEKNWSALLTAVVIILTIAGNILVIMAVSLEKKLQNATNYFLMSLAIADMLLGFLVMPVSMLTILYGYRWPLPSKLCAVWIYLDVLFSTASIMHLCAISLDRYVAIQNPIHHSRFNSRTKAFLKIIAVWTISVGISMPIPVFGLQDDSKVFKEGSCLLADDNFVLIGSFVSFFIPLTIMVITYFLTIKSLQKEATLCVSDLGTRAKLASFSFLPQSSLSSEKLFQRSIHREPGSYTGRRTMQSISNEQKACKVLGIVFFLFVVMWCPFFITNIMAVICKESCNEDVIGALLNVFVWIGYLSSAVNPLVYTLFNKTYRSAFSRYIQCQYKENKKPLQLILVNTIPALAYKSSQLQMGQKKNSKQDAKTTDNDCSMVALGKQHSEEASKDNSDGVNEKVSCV
Method in brief: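 HTR2A-CHO cells, plated 18 h at 37 C/5% CO2, dye-loaded 1 h at 37 C; compounds in DMSO added by pin tool (agonist mode). Intracellular calcium flux read as kinetic fluorescence on FDSS over 2 min at 1 s intervals.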

[17] = target: Muscarinic acetylcholine receptor M1 (Homo sapiens) (UniProt P11229); experiment: Cholinergic receptor muscarinic 1 (CHRM1) small molecule antagonists, cell-based qHTS assay (AID 1963588); also: nearly all actives have a fitted effect of over 40% in size
Sequence of Muscarinic acetylcholine receptor M1 (Homo sapiens) (P11229 whole entry, looked up): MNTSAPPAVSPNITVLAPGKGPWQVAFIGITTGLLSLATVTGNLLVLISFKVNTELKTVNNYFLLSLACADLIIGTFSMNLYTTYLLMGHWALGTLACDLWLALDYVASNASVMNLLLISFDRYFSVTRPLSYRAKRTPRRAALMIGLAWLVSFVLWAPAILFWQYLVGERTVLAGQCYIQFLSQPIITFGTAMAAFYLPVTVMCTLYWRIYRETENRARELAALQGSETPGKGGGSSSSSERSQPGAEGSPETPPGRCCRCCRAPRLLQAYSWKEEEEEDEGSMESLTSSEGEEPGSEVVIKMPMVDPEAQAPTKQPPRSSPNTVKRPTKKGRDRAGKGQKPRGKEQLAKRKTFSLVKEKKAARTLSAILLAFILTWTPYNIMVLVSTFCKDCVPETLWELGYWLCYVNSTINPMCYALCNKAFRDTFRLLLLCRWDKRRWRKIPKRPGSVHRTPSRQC
Method in brief: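 CHRM1-CHO calcium-flux assay, antagonist mode. Cells were seeded 18 h, dye-loaded 1 h at 37 C and given compound for 5 min at RT, then acetylcholine was added at 50nM. FDSS fluorescence was read 3 min; 15 concentrations, three runs.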

[18] = target: Muscarinic acetylcholine receptor M1 (Homo sapiens) (UniProt P11229); experiment: Cholinergic receptor muscarinic 1 (CHRM1) small molecule agonists, cell-based qHTS assay (AID 1963589); also: nearly all actives have a fitted effect of over 35% in size
Method in brief: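 Agonist-mode qHTS in CHO cells stably carrying human muscarinic M1. Intracellular calcium is tracked by fluorescence every second after compound transfer; each compound runs at 15 concentrations in three independent runs.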

[19] = cAMP Responsive Elements (CRE) small molecule antagonists, cell-based qHTS assay (AID 1963591; active = well fitted inhibition curve with a large enough effect in the signal ratio in the repeat runs, not every such curve was filed as active; the % refers to the signal ratio)
Method in brief: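 Antagonist mode: test compounds are co-incubated with the adenylyl cyclase activator NKH477 (0.25 uM final) on CRE-bla HEK293T cells for 3 h at 37 °C, followed by LiveBLAzer substrate loading.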

[20] = target: Beta-2 adrenergic receptor (Homo sapiens) (UniProt P07550); experiment: Adrenergic beta2 receptor (ADRB2) small molecule agonists, cell-based qHTS assay (AID 1963593);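 also: CHO cells stably overexpressing human ADRB2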
Method in brief: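 CHO cells stably over-expressing ADRB2 were plated overnight at 37C, then dosed with compounds plus a stimulation mix containing 100uM IBMX and 25uM Ro-20-1724 for 0.5hr at room temperature. cAMP was measured by HTRF competition, 1hr.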
% is scaled to controls: 0 for no effect and ±100 for the full control effect.

O=C(O)Cc1ccc(-c2ccccc2)cc1
inactive: Potency [1] | Potency [2] | Potency [3] | outcome [4] | outcome [5] | Potency [6] | Potency [7] | Potency [8] | Potency [9] | Potency [10] | Potency [11] | Potency [12] | Potency [13] | Potency [14]

Clc1ccc2c(c1)CCc1cccnc1C2=C1CCNCC1
active: Potency [1] 29.8 µM
inactive: Potency [2] | Potency [3] | outcome [4] | outcome [5] | Potency [6] | Potency [7] | Potency [8] | Potency [9] | Potency [10] | Potency [11] | Potency [15] | Potency [12] | Potency [14]

Oc1ccccc1Cc1ccccc1O
inactive: Potency [1] | Potency [2] | Potency [3] | outcome [4] | outcome [5] | Potency [6] | Potency [7] | Potency [8] | Potency [9] | Potency [10] | Potency [16] | Potency [17] | Potency [18] | Potency [15] | Potency [19] | Potency [12] | Potency [20] | Potency [13] | Potency [14]

CC(=O)OCC(=O)[C@@]1(OC(C)=O)[C@@H](C)C[C@H]2[C@@H]3C[C@H](F)C4=CC(=O)C=C[C@]4(C)[C@@]3(F)[C@@H](O)C[C@@]21C
inactive: Potency [1] | Potency [2] | Potency [3] | outcome [4] | outcome [5] | Potency [6] | Potency [7] | Potency [8] | Potency [9] | Potency [10] | Potency [11] | Potency [12] | Potency [20] | Potency [13] | Potency [14]

CC(=O)[C@@]1(O)CC[C@H]2[C@@H]3C[C@H](C)C4=CC(=O)CC[C@]4(C)[C@H]3CC[C@@]21C
inactive: Potency [1] | Potency [2] | Potency [3] | outcome [4] | outcome [5] | Potency [6] | Potency [7] | Potency [8] | Potency [9] | Potency [10] | Potency [11] | Potency [12] | Potency [13] | Potency [14]

CCCCCCCCCCCCCCCCCCOCCO
inactive: activity change, negative = cytotoxicity [1] 1.01% [at 19 µM] | activity, positive = activation [2] -0.745% [at 19 µM] | activity change [3] 0.36% [at 11.8 µM, hits give high values] | activation [4] 1.36% [at 15.8 µM] | activation [5] 0.568% [at 11.8 µM] | activation [6] 4.4% [at 13.5 µM] | activation [7] 0.0249% [at 13.6 µM] | activity change, negative = cytotoxicity [8] -1.11% [at 13.5 µM] | activity change, negative = cytotoxicity [9] 2.48% [at 13.5 µM] | activity change, negative = cytotoxicity [10] 16.5% [at 13.5 µM] | activation [16] -2.03% [at 15.9 µM] | activity, negative = inhibition [17] -0.0015% [at 12.6 µM] | activation [18] -0.156% [at 15.8 µM] | activation [15] 3.72% [at 19 µM] | activity change, negative = inhibition [19] 0.259% [at 18.9 µM] | activity change, negative = inhibition [12] -12.3% [at 19 µM] | activation [13] -2.91% [at 19 µM] | activity change, negative = inhibition [14] -0.251% [at 18.9 µM]

CCCCc1nc(Cl)c(CO)n1Cc1ccc(-c2ccccc2-c2nn[nH]n2)cc1
inactive: Potency [1] | Potency [2] | Potency [3] | outcome [4] | outcome [5] | Potency [6] | Potency [7] | Potency [8] | Potency [9] | Potency [10] | Potency [11] | Potency [15] | Potency [13] | Potency [14]
